Results: PubChem BioAssay (NCI)
This is part of a sample that, as a whole, favours compounds with a hit. Of some 79,000 tested, about 15% had one in any assay. Activity calls are given as the source filed them. No stated cut-off is given here; in the data, active means growth inhibition above about 70%; inactive means the rest.

What was measured:
[1] = NCI Yeast Anticancer Drug Screen. Data for the rad52 strain (AID 147);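 further: 0% = growth of vehicle-treated control cultures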; settings: S. cerevisiae rad52 mutant growth inhibition, active compounds read high
In short: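 Inhibition of yeast growth, referenced to vehicle controls, was the measured output for a strain with defective DNA damage repair.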

[2] = NCI Yeast Anticancer Drug Screen. Data for the wt1 strain (AID 149);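 further: 0% = growth of vehicle-treated wt1 cultures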; settings: S. cerevisiae wt1 strain (SPY 50644) growth inhibition, active compounds read high
In short: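 Vehicle-normalised growth inhibition; strain wt1; compound exposure.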

[3] = NCI Yeast Anticancer Drug Screen. Data for the rad50EPP+ strain (AID 151);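 further: 0% = growth of vehicle-treated control cultures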; settings: S. cerevisiae rad50 mutant strain, active compounds read high
In short: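 Genetically defined yeast (rad50EPP+, DNA damage repair alteration) is grown with compound, and inhibition of growth is expressed relative to vehicle-treated controls.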

[4] = NCI Yeast Anticancer Drug Screen. Data for the mgt1 strain (AID 153); settings: S. cerevisiae mgt1 mutant growth inhibition, active compounds read high
In short: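 In the mgt1 strain, test compounds were added and growth inhibition was determined relative to vehicle-treated controls.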

[5] = NCI Yeast Anticancer Drug Screen. Data for the rad50 strain (AID 155);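 further: 0% = growth of vehicle-only cultures of the same strain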; settings: S. cerevisiae rad50 strain growth inhibition, active compounds read high
In short: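 A DNA repair-deficient yeast mutant serves as the test organism; compound-induced growth inhibition is calculated against vehicle-treated cells.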

[6] = NCI Yeast Anticancer Drug Screen. Data for the mec2-1 strain (AID 157); settings: S. cerevisiae mec2-1 strain, active compounds read high
In short: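 Each compound was tested on mec2-1 yeast, a strain altered in DNA damage repair or cell cycle control. Growth inhibition is reported relative to vehicle.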

[7] = NCI Yeast Anticancer Drug Screen. Data for the rad14 strain (AID 159);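 further: 0% = growth of vehicle-treated control cultures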; settings: S. cerevisiae rad14 strain growth inhibition, active compounds read high
In short: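 Vehicle-treated cultures served as the baseline for growth inhibition of a DNA repair-mutant yeast strain exposed to each compound.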

[8] = NCI Yeast Anticancer Drug Screen. Data for the sgs1 mgt1 strain (AID 161);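 further: 0% = growth of cultures given vehicle only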; settings: S. cerevisiae sgs1 mgt1 strain, active compounds read high
In short: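 Mutant yeast exposed to compound; growth scored against vehicle-only wells.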

[9] = NCI Yeast Anticancer Drug Screen. Data for the CLN2oe strain (AID 163);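 further: 0% = growth of vehicle-only control cultures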; settings: S. cerevisiae CLN2oe strain, active compounds read high
In short: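 First, the altered yeast strain was treated with each compound; second, its growth was measured; finally, inhibition was derived by comparison with vehicle controls.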

[10] = NCI Yeast Anticancer Drug Screen. Data for the cln2 rad14 strain (AID 165);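 further: 0% = growth equal to vehicle treated cultures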; settings: S. cerevisiae cln2 rad14 strain, active compounds read high
In short: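 Test compounds were added to cln2 rad14 yeast cultures; inhibition of growth was then determined by comparison with vehicle treatment.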

[11] = NCI Yeast Anticancer Drug Screen. Data for the bub3 strain (AID 167); settings: S. cerevisiae bub3 mutant strain, active compounds read high
In short: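 Inhibition values come from growth of compound-treated mutant yeast normalised to vehicle-treated controls.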

[12] = NCI Yeast Anticancer Drug Screen. Data for the wt2 strain (AID 169);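 further: 0% = growth of vehicle-treated yeast cultures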; settings: S. cerevisiae wt2 strain growth inhibition, active compounds read high
In short: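 The panel's yeast strains carry defined changes in DNA repair or cell cycle genes. Each strain is grown with compound, and growth loss is scored relative to vehicle.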

[13] = NCI Yeast Anticancer Drug Screen. Data for the mlh1 strain (AID 171);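 further: 0% = growth of vehicle-treated control cultures of the same strain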; settings: S. cerevisiae mlh1 strain growth inhibition, active compounds read high
In short: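 Inhibition values reflect reduced yeast growth in the presence of compound, referenced to vehicle controls, using a strain chosen for its alteration in DNA repair or cell cycle control.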

[14] = NCI Yeast Anticancer Drug Screen. Data for the sgs1 strain (AID 173);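 further: 0% = growth of vehicle-only control cultures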; settings: S. cerevisiae sgs1 mutant, active compounds read high
In short: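 Vehicle-treated cultures served as reference for growth inhibition of a yeast strain altered in DNA damage repair or cell cycle control after compound exposure.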

[15] = NCI Yeast Anticancer Drug Screen. Data for the mlh1 rad18 strain (AID 175); settings: S. cerevisiae mlh1 rad18 strain growth inhibition, active compounds read high
In short: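 Inhibition values reflect reduced growth of mutant yeast versus vehicle-treated controls following compound exposure; the mutations affect DNA damage repair.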

[16] = NCI Yeast Anticancer Drug Screen. Data for the rad18 strain (AID 177); settings: S. cerevisiae rad18 mutant growth inhibition, active compounds read high
In short: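 Steps: expose repair-mutant yeast to compound; measure growth; express as inhibition relative to vehicle control.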

[17] = at 5.0 µM (retest, dose inferred, filed as 0.5)
[18] = at 50.0 µM (retest, dose inferred, filed as 5.0)

Measured: growth inhibition

Cc1c(C(Cc2ccccc2N(C)C(=O)/C=C\C(=O)O)c2c[nH]c3ccccc23)c2ccccc2n1C (stereo unspecified)
inactive: [1]; at 1.2 µM -5% | [1]; at 3.7 µM 0% | [1]; at 11.0 µM 0% | [1]; at 33.0 µM 7% | [1]; at 100.0 µM 36% | [2]; at 1.2 µM -3% | [2]; at 3.7 µM -6% | [2]; at 11.0 µM -7% | [2]; at 33.0 µM 0% | [2]; at 100.0 µM 40% | [3]; at 1.2 µM -6% | [3]; at 3.7 µM -4% | [3]; at 11.0 µM -6% | [3]; at 33.0 µM -6% | [3]; at 100.0 µM 4% | [4]; at 1.2 µM -3% | [4]; at 3.7 µM -3% | [4]; at 11.0 µM -2% | [4]; at 33.0 µM 5% | [4]; at 100.0 µM 65% | [5]; at 1.2 µM 1% | [5]; at 3.7 µM -2% | [5]; [17] -12% | [5]; at 11.0 µM -9% | [5]; at 33.0 µM 8% | [5]; [18] -12% | [5]; at 100.0 µM 37% | [6]; at 1.2 µM -2% | [6]; at 3.7 µM -4% | [6]; [17] 8% | [6]; at 11.0 µM -5% | [6]; at 33.0 µM 2% | [6]; [18] 8% | [6]; at 100.0 µM 51% | [7]; at 1.2 µM -3% | [7]; at 3.7 µM -11% | [7]; at 11.0 µM -14% | [7]; at 33.0 µM -13% | [7]; at 100.0 µM 33% | [8]; [17] -16% | [8]; [18] -16% | [9]; at 1.2 µM -11% | [9]; at 3.7 µM -2% | [9]; at 11.0 µM -9% | [9]; at 33.0 µM -4% | [9]; at 100.0 µM 42% | [10]; [17] 38% | [10]; [18] 38% | [11]; at 1.2 µM -9% | [11]; at 3.7 µM -6% | [11]; [17] -6% | [11]; at 11.0 µM 4% | [11]; at 33.0 µM 6% | [11]; [18] -6% | [11]; at 100.0 µM 30% | [12]; at 1.2 µM -3% | [12]; at 3.7 µM -4% | [12]; at 11.0 µM -5% | [12]; at 33.0 µM 3% | [12]; at 100.0 µM 49% | [13]; at 1.2 µM -7% | [13]; at 3.7 µM -6% | [13]; at 11.0 µM -7% | [13]; at 33.0 µM 4% | [13]; at 100.0 µM 62% | [14]; at 1.2 µM -5% | [14]; at 3.7 µM -4% | [14]; at 11.0 µM -3% | [14]; at 33.0 µM 7% | [14]; at 100.0 µM 46% | [15]; [17] -9% | [15]; [18] -9% | [16]; at 1.2 µM -14% | [16]; at 3.7 µM -14% | [16]; at 11.0 µM -8% | [16]; at 33.0 µM 0% | [16]; at 100.0 µM 42%
active: [5]; at 50.0 µM 87.8% | [6]; at 50.0 µM 86.8% | [8]; at 50.0 µM 86.9% | [10]; at 50.0 µM 88.1% | [11]; at 50.0 µM 85.5% | [15]; at 50.0 µM 78%

CCC(=O)c1cccc2ccccc12
inactive: [1]; at 1.2 µM 1% | [1]; at 3.7 µM 2% | [1]; at 11.0 µM 1% | [1]; at 33.0 µM 2% | [1]; at 100.0 µM -1% | [2]; at 1.2 µM 0% | [2]; at 3.7 µM 1% | [2]; at 11.0 µM 3% | [2]; at 33.0 µM 0% | [2]; at 100.0 µM -4% | [3]; at 1.2 µM 6% | [3]; at 3.7 µM 11% | [3]; at 11.0 µM 27% | [3]; at 33.0 µM 48% | [4]; at 1.2 µM 1% | [4]; at 3.7 µM -1% | [4]; at 11.0 µM 0% | [4]; at 33.0 µM 15% | [4]; at 100.0 µM 3% | [5]; at 1.2 µM 0% | [5]; at 3.7 µM -1% | [5]; [17] -14% | [5]; at 11.0 µM 1% | [5]; at 33.0 µM 0% | [5]; [18] 2% | [5]; at 50.0 µM 14.7% | [5]; at 100.0 µM -3% | [6]; at 1.2 µM -2% | [6]; at 3.7 µM 0% | [6]; [17] 5% | [6]; at 11.0 µM -2% | [6]; at 33.0 µM -1% | [6]; [18] 4% | [6]; at 50.0 µM 19.2% | [6]; at 100.0 µM -1% | [7]; at 1.2 µM -1% | [7]; at 3.7 µM -2% | [7]; at 11.0 µM -1% | [7]; at 33.0 µM -1% | [7]; at 100.0 µM 4% | [8]; [17] -4% | [8]; [18] 52% | [8]; at 50.0 µM 20% | [9]; at 1.2 µM -7% | [9]; at 3.7 µM 2% | [9]; at 11.0 µM -6% | [9]; at 33.0 µM -13% | [9]; at 100.0 µM -11% | [10]; [17] 12% | [10]; [18] 18% | [10]; at 50.0 µM 46.5% | [11]; at 1.2 µM -6% | [11]; at 3.7 µM -6% | [11]; [17] 11% | [11]; at 11.0 µM -6% | [11]; at 33.0 µM -8% | [11]; [18] 23% | [11]; at 50.0 µM -4.8% | [11]; at 100.0 µM 4% | [12]; at 1.2 µM 1% | [12]; at 3.7 µM 2% | [12]; at 11.0 µM 3% | [12]; at 33.0 µM 1% | [12]; at 100.0 µM 1% | [13]; at 1.2 µM 3% | [13]; at 3.7 µM 2% | [13]; at 11.0 µM 2% | [13]; at 33.0 µM 1% | [13]; at 100.0 µM 4% | [15]; [17] 7% | [15]; [18] 28% | [15]; at 50.0 µM -14.7% | [16]; at 1.2 µM 1% | [16]; at 3.7 µM -1% | [16]; at 11.0 µM -14% | [16]; at 33.0 µM 0% | [16]; at 100.0 µM -2%
active: [3]; at 100.0 µM 86%
